# Test results reported in PubChem BioAssay (NCATS).
# Results filed as inconclusive are left out. A call without a number means that no potency is given here. Active and inactive are the calls of the source. Calls come from the whole dose curve.
# Test: Primary qHTS for Huh7 cytotoxicity: counterscreen for inhibitors of MERS-S pseudotyped particle cell entry (AID 1479147)
# Settings: cell viability read-out; series mostly up to 57.1 µM
row,Compound,Potency
1,CC[C@H](Nc1ncnc2nc[nH]c12)c1nc2cccc(F)c2c(=O)n1-c1ccccc1,inactive
2,N#CC[C@H](C1CCCC1)n1cc(-c2ncnc3[nH]ccc23)cn1,inactive
3,Cc1cn(-c2cc(NC(=O)c3ccc(C)c(Nc4nccc(-c5cccnc5)n4)c3)cc(C(F)(F)F)c2)cn1,inactive
4,CC(C)(C)c1cc(C(C)(C)C)c(NC(=O)c2c[nH]c3ccccc3c2=O)cc1O,inactive
5,CCCS(=O)(=O)Nc1ccc(F)c(C(=O)c2c[nH]c3ncc(-c4ccc(Cl)cc4)cc23)c1F,inactive
6,Cc1c(C(=O)Nc2ccc(N3C[C@@H](C)O[C@@H](C)C3)nc2)cccc1-c1ccc(OC(F)(F)F)cc1,inactive
7,COc1cc2nccc(Oc3ccc(NC(=O)C4(C(=O)Nc5ccc(F)cc5)CC4)cc3)c2cc1OC,inactive
8,C#CC(C)(CC)OC(=O)c1ccccc1C(=O)O (centres undefined),inactive
9,Cc1cc(C(=O)NNCc2ccccc2)no1,inactive
10,CCOP(=O)(OCC)C(C)NC(=O)N(CCCl)N=O (centres undefined),inactive
11,Oc1c(I)cc(I)c2cccnc12,inactive
12,O=C(c1cc(Cc2n[nH]c(=O)c3ccccc23)ccc1F)N1CCN(C(=O)C2CC2)CC1,inactive
13,Cn1cncc1[C@@](N)(c1ccc(Cl)cc1)c1ccc2c(c1)c(-c1cccc(Cl)c1)cc(=O)n2C,inactive

# Test: Primary qHTS for inhibitors of MERS-S pseudo-typed particle cell entry (AID 1479149); note: nearly all actives have a fitted effect of over 60% in size; note: potency is the fitted concentration of half-maximal effect
# Settings: MERS-S pseudotyped particle entry, luciferase; series mostly up to 57.1 µM
row,Compound,Potency
1,CC[C@H](Nc1ncnc2nc[nH]c12)c1nc2cccc(F)c2c(=O)n1-c1ccccc1,inactive
2,N#CC[C@H](C1CCCC1)n1cc(-c2ncnc3[nH]ccc23)cn1,inactive
3,Cc1cn(-c2cc(NC(=O)c3ccc(C)c(Nc4nccc(-c5cccnc5)n4)c3)cc(C(F)(F)F)c2)cn1,inactive
4,CC(C)(C)c1cc(C(C)(C)C)c(NC(=O)c2c[nH]c3ccccc3c2=O)cc1O,inactive
5,Cc1c(C(=O)Nc2ccc(N3C[C@@H](C)O[C@@H](C)C3)nc2)cccc1-c1ccc(OC(F)(F)F)cc1,20 µM (active)
6,C#CC(C)(CC)OC(=O)c1ccccc1C(=O)O (centres undefined),inactive
7,Cc1cc(C(=O)NNCc2ccccc2)no1,inactive
8,CCOP(=O)(OCC)C(C)NC(=O)N(CCCl)N=O (centres undefined),inactive

# Test: Primary qHTS for Vero E6 cytotoxicity: counterscreen for inhibitors of SARS-S pseudo-typed particle cell entry (AID 1479150)
# Settings: cell viability; series mostly up to 57.1 µM
row,Compound,Potency
1,CC[C@H](Nc1ncnc2nc[nH]c12)c1nc2cccc(F)c2c(=O)n1-c1ccccc1,inactive
2,N#CC[C@H](C1CCCC1)n1cc(-c2ncnc3[nH]ccc23)cn1,inactive
3,Cc1cn(-c2cc(NC(=O)c3ccc(C)c(Nc4nccc(-c5cccnc5)n4)c3)cc(C(F)(F)F)c2)cn1,inactive
4,CC(C)(C)c1cc(C(C)(C)C)c(NC(=O)c2c[nH]c3ccccc3c2=O)cc1O,inactive
5,CCCS(=O)(=O)Nc1ccc(F)c(C(=O)c2c[nH]c3ncc(-c4ccc(Cl)cc4)cc23)c1F,inactive
6,Cc1c(C(=O)Nc2ccc(N3C[C@@H](C)O[C@@H](C)C3)nc2)cccc1-c1ccc(OC(F)(F)F)cc1,inactive
7,COc1cc2nccc(Oc3ccc(NC(=O)C4(C(=O)Nc5ccc(F)cc5)CC4)cc3)c2cc1OC,inactive
8,C#CC(C)(CC)OC(=O)c1ccccc1C(=O)O (centres undefined),inactive
9,Cc1cc(C(=O)NNCc2ccccc2)no1,inactive
10,CCOP(=O)(OCC)C(C)NC(=O)N(CCCl)N=O (centres undefined),inactive
11,Oc1c(I)cc(I)c2cccnc12,inactive
12,O=C(c1cc(Cc2n[nH]c(=O)c3ccccc23)ccc1F)N1CCN(C(=O)C2CC2)CC1,inactive
13,Cn1cncc1[C@@](N)(c1ccc(Cl)cc1)c1ccc2c(c1)c(-c1cccc(Cl)c1)cc(=O)n2C,inactive
